The values that follow come from PubChem BioAssay AID720504 (National Center for Advancing Translational Sciences (NCATS), 2013).

The structures appear in SMILES notation. The campaign covered roughly 360,000 compounds. About 10,000 (2.8%) were called active. Inconclusive results (about 4%) are left out. This excerpt belongs to a sample that is enriched for actives. Unmarked numbers belong to inactive results. The call rests on the fitted dose curve; in most records, active means well fitted inhibition curve with a large enough effect; inconclusive means small, poorly fitted or top-dose-only effect; inactive means flat fitted curve, though single readings scatter.
On the % scale 0 is the no-effect control and ±100 the full control effect; potency means the concentration at half of the fitted maximal effect.

Chain of Serine/threonine-protein kinase PLK1 (Homo sapiens) (P53350 whole entry, looked up, the tested form may be a part): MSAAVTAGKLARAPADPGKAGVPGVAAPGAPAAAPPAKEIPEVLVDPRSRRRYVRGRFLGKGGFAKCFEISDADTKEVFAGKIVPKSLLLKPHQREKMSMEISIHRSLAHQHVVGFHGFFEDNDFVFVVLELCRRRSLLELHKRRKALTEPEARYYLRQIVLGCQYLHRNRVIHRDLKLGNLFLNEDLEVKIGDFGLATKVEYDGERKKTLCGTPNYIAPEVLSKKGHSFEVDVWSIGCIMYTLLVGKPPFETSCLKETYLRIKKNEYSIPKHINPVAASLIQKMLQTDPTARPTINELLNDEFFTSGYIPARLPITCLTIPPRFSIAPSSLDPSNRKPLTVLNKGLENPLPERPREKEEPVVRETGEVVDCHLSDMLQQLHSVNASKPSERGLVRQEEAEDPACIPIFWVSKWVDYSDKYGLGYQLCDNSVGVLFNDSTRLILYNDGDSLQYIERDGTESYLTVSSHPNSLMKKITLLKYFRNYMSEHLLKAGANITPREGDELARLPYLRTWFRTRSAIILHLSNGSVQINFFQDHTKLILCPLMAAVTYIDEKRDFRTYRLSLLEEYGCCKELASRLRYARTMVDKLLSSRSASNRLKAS

The experiment concerns the target Serine/threonine-protein kinase PLK1 (Homo sapiens) (UniProt P53350). Nature of the experiment: qHTS for Inhibitors of PLK1-PDB (polo-like kinase 1 - polo-box domain): Primary Screen. Further: nearly all actives have a fitted effect of over 65% in size. On max response, negative = inhibition: series mostly up to about 57 µM. The conditions noted are these: Plk1 PBD binding of FITC phosphopeptide, fluorescence polarization. For orientation: qHTS replaces the single test concentration by a dilution series.
Regarding `CCOc1cc(/C=N/O)ccc1OCc1ccccc1F`, the max response, negative = inhibition was 5.59%.

For `Cc1oc(-c2ccccc2Cl)[n+]([O-])c1C`, the max response, negative = inhibition was -3.14%.

For the compound `O=S1(=O)CC(N2CCN(CCO)CC2)CN1Cc1cn(Cc2ccc(Cl)cc2)nn1` (centres undefined), the max response, negative = inhibition is -4.51%.

On to `CC(C)C[C@H]1CNC(=O)C(=O)N1C[C@@H]1CCCN1C[C@H](Cc1ccccc1)N1C[C@H](CC(C)C)N(CC2CCCCCC2)C(=O)C1=O`, for which the max response, negative = inhibition is 2.6%.

Take `CCc1n[nH]c(=S)n1/N=C/c1c[nH]c2ccc(Br)cc12`: the Potency is 33.6 µM (active).

As for `CCCCCCn1c(=O)n2n(c1=O)C[C@]1(OC(=O)NCc3ccc(OC)c(OC)c3)CN(S(=O)(=O)c3ccc(C)cc3)C[C@]1(O)C2`, the max response, negative = inhibition is -2.55%.

Turning to `O=C(NCCCCO)C(F)(F)C(F)(F)C(F)(F)C(=O)NCCCCO`, the Potency was 18.9 µM (active).

As for `Cn1cc(C2OC(=O)c3ccccc32)c2ccccc21` (centres undefined), the max response, negative = inhibition was -13.8%.

With `CCCc1cc(=O)oc2c(C)c(OCC(=O)Nc3ccccn3)ccc12`, the max response, negative = inhibition is 7.66%.

In the case of `O=C(CCc1ccccc1)Nc1nn[nH]n1`, the Potency is 26.7 µM (active).

With `COc1ccccc1C(=O)NC(=S)Nc1ccc(N2CCOCC2)cc1`, the Potency is 26.7 µM (active).

Turning to `Cc1cccc(C)c1NC(=O)C(c1cccc2ccccc12)n1c(=O)c(-c2ccco2)nc2ccccc21` (centres undefined), the max response, negative = inhibition is -15.3%.

For `S=c1ccc2ccccc2[nH]1`, the Potency is 10.6 µM (active).

Consider `CC(=O)Nc1ccc(C=CC(=O)c2ccc([N+](=O)[O-])cc2)cc1`, for which the max response, negative = inhibition is -8.08%.

In the case of `Cc1nc(C(F)(F)F)ccc1C(=O)N1CCC1(C)C(=O)NS(=O)(=O)c1ccc(F)cc1F` (centres undefined), the max response, negative = inhibition is 1.72%.

With `COc1cc(NC(=O)CSC(=S)N2CCCC2)c(OC)cc1Cl`, the max response, negative = inhibition was -15.5%.

With `CCCNC(=O)C1(C)CCCN(Cc2c(C)nn(-c3ccccc3)c2C)C1` (centres undefined), the max response, negative = inhibition was 2.73%.

Take `Nc1nc(SCC(=O)Nc2ccc(Cl)c([N+](=O)[O-])c2)n[nH]1`: the max response, negative = inhibition is -3.6%.

Turning to `CC(OC(=O)C1CC(=O)N(Cc2ccccc2)C1)C(=O)Nc1ccccc1[N+](=O)[O-]` (centres undefined), the max response, negative = inhibition was -3.81%.

Regarding `CCC(c1nc2ccccc2[nH]1)n1c(=O)c(-c2cccs2)nc2ccccc21` (centres undefined), the max response, negative = inhibition was 7.42%.

Regarding `O=S(=O)(Nc1ccc2nc(N3CCOCC3)sc2c1)c1ccccc1`, the max response, negative = inhibition was -10.1%.

Turning to `O=C(NCc1ccccc1)C1c2ccccc2OCC(=O)N1C1CC1` (centres undefined), the max response, negative = inhibition is 2.78%.

Regarding `CCOc1cc(C(=S)N2CCOCC2)ccc1O`, the Potency was 7.52 µM (active).

Regarding `COc1ccc(CC(N)c2csc(NC(=O)Cc3ccccc3)n2)cc1` (centres undefined), the max response, negative = inhibition is -4.52%.

As for `Cc1ccc(-c2nc3ccc(Br)cn3c2Cc2ccccc2C(F)(F)F)cc1`, the max response, negative = inhibition is -28.5%.

As for `CCOC(=O)N(C)c1c(CC)nc2c(OCc3ccccc3C(=O)OC)cccn12`, the max response, negative = inhibition was -14.2%.

With `CCOC(=O)c1ccn(S(=O)(=O)c2ccc(C)cc2)c1-c1ccccc1`, the max response, negative = inhibition was -3.65%.

For `CCc1ccc(/C=N/NC(=O)c2ccc(OC3CCCC3)cc2)s1`, the Potency is 11.9 µM (active).

`CC1CC(=O)N(CC(=O)Nc2cccc(Cl)c2)c2ccccc2S1(=O)=O` (centres undefined): the max response, negative = inhibition was -2.47%.

In the case of `O=C(OCc1ccc([N+](=O)[O-])cc1)C1CC(=O)N(Cc2ccccc2Cl)C1` (centres undefined), the Potency is 29.9 µM (active).

As to `O=C(Cn1c[n+](CC(=O)c2ccc([N+](=O)[O-])cc2)cn1)c1ccc([N+](=O)[O-])cc1`, the max response, negative = inhibition is -8%.

`CC(=O)c1cccc(NC(=S)N2CCCC2)c1`: the max response, negative = inhibition is -6.15%.

`O=C(Nc1ccc(F)cc1)c1ccc(S(=O)(=O)NCc2cccnc2)cc1`: the max response, negative = inhibition is -1.16%.

For the compound `CCCC/C=C/c1cccc2nncn12`, the max response, negative = inhibition was 0.37%.

As for `CC1(C(=O)NS(=O)(=O)c2ccccc2)CCN1C(=O)c1ccccc1` (centres undefined), the max response, negative = inhibition was -4.3%.

`CC1CCN(C(=O)c2ccc(S(=O)(=O)Cc3cc(F)ccc3F)c([N+](=O)[O-])c2)CC1`: the Potency was 15 µM (active).

Consider `CCc1nc2c(=O)[nH]cnc2o1`, for which the max response, negative = inhibition is -1.77%.

In the case of `c1ccc(Cc2c(-c3ccco3)nc3c4ccccc4ccn23)cc1`, the max response, negative = inhibition was -8.74%.

As to `COc1ccc(C(C)C)cc1-c1ccc2nncn2c1`, the max response, negative = inhibition was -3.26%.

As for `CC1Cc2[nH][nH]c(=O)c2C(C2CCCC2)O1` (centres undefined), the max response, negative = inhibition was -5.58%.

As for `O=C(Nc1nccs1)C1CCCN1S(=O)(=O)c1cccc2cccnc12` (centres undefined), the Potency is 26.7 µM (active).

As for `CCOC(=O)CNc1nc(Cl)nc(Nc2ccc(OC)cc2OC)n1`, the max response, negative = inhibition was 0.534%.

With `CC1CC(NC(=S)N(C)C)CC(C)(C)C1` (centres undefined), the max response, negative = inhibition was -1.25%.

In the case of `CCCCN(CC)CCCNC(=O)CS(=O)(=O)Cc1nc(-c2cccc(OC)c2)oc1C`, the max response, negative = inhibition is 0.434%.

As for `N#CC1=C(N)Oc2n[nH]c(CSc3ccccc3)c2C12C(=O)Nc1ccccc12` (centres undefined), the max response, negative = inhibition is -12.8%.

As for `COc1ccc(-n2nc3c(N4CCC(C(=O)NCc5ccccc5)CC4)nnc(C)c3c2C)cc1`, the max response, negative = inhibition is -9.59%.

Regarding `Cc1ccccc1NC(=O)CCOc1ccccc1`, the max response, negative = inhibition was -11.8%.

For `COC(=O)C[C@@H]1C=C[C@@H](NC(=O)c2ccc3c(c2)OCO3)[C@@H](CO)O1`, the max response, negative = inhibition is -2.88%.

On to `CCN(CC)S(=O)(=O)c1ccc(N(C)Cc2ccc(C(F)(F)F)cc2)nc1`, for which the Potency is 29.9 µM (active).

Take `CCc1nc2c(OCCOc3ccccc3)cccn2c1N(C=O)Cc1ccc(OC)cc1`: the max response, negative = inhibition was -6.91%.

As to `Cc1ccccc1-c1nc(NC(C)C)nc2cc(-c3ccccc3)sc12`, the max response, negative = inhibition is -6.2%.

Turning to `CCOC(=O)[C@]12CCCC=C1N(Cc1ccc3c(c1)OCO3)C(=O)[C@H](CC(=O)N1CCN(C(=O)c3ccco3)CC1)C2`, the max response, negative = inhibition is -17.4%.

`CCC(C)(C)NC(=O)C(c1ccc(OC)cc1)N(C(=O)CCC(=O)Nc1cc(C)on1)c1ccc(OC)cc1OC` (centres undefined): the max response, negative = inhibition is -9.49%.

For `Cc1ccc(-n2nc3c(=O)n(C(C)C(=O)NCc4ccc5c(c4)OCO5)nc(C)c3c2C)cc1` (centres undefined), the max response, negative = inhibition is -18.3%.

As for `Nc1nc(CSc2nnnn2-c2ccccc2)nc(Nc2ccccc2)n1`, the max response, negative = inhibition was 0.127%.

As to `CC(=O)Nc1ccc(CN2CCN(Cc3ccc(F)c(F)c3)C(CCO)C2)cc1` (centres undefined), the Potency is 18.9 µM (active).

Consider `CC(=O)Nc1nc(N(C)C)nc(N(C)C)n1`, for which the max response, negative = inhibition is 6.17%.

Turning to `Cc1cc(N2C(=O)C(=O)/C(=C(/O)c3ccccc3)C2c2cccc(Br)c2)no1` (centres undefined), the max response, negative = inhibition is -15%.

In the case of `O=C(O)c1ccccc1/C=N/Nc1ccc(S(=O)(=O)Nc2ccc(Cl)cc2)cc1[N+](=O)[O-]`, the max response, negative = inhibition is -22.4%.

As for `O=C(O)C(=Cc1ccc([N+](=O)[O-])cc1)CCc1ccccc1`, the max response, negative = inhibition was -6.74%.

`COc1cccc(Nc2nnc(SCC(=O)N3CC(C)OC(C)C3)s2)c1` (centres undefined): the max response, negative = inhibition was 1.98%.

`O=S1(=O)CC(N2CCN(CCO)CC2)CN1Cc1cn(Cc2cccc(Cl)c2)nn1` (centres undefined): the max response, negative = inhibition is -6.24%.

With `OC[C@@H]1CN(Cc2ccc3c(c2)OCO3)C[C@H](n2cnc3c(NCc4ccco4)ncnc32)O1`, the max response, negative = inhibition is -2.35%.

Take `CCNC(=O)C1CCCN(C(=O)c2ccc(OC)cc2OC)CC1` (centres undefined): the max response, negative = inhibition was -11.4%.

For the compound `COc1ccc(C(=O)NNC(=O)c2cc(C)[nH]n2)cc1`, the max response, negative = inhibition is -5.72%.

With `CCCNC(=O)C1(C)CCN(C(=O)c2ccc(F)cc2Cl)C1` (centres undefined), the max response, negative = inhibition is -7.53%.

As for `CCOc1ccc(NC(=O)C(C)N2C(=O)c3ccccc3C2=O)cc1` (centres undefined), the max response, negative = inhibition is -11.1%.

Take `CC(C)(C)NS(=O)(=O)c1ccc(NC(=O)NC2CCCCC2)cc1`: the max response, negative = inhibition is -9.85%.

`CC(C)c1ccc(NC(=S)NNc2ccc(Cl)c(C(=O)O)c2)cc1`: the Potency is 23.8 µM (active).

Regarding `CCOc1ccccc1NC(=O)c1cc(S(=O)(=O)N2CCC3(CC2)OCCO3)ccc1F`, the max response, negative = inhibition is -1.47%.

As for `Cc1ccc(Cc2c(-c3ccco3)nc3ccc(Cl)cn23)cc1`, the Potency is 21.2 µM (active).

As to `COc1ccc2cc(C3=CC(=O)C[C@H](c4ccc5c(c4)OCO5)C3)ccc2c1`, the max response, negative = inhibition is 4.54%.

For `CC/S(CC1CC1(Cl)Cl)=N\S(=O)(=O)c1ccc(C)cc1` (centres undefined), the max response, negative = inhibition was -0.46%.

As for `COCCNC(=S)c1ccc(OC)cc1`, the Potency is 26.7 µM (active).

With `Cc1ccc(SCC(=O)N2CCN(c3ccc(F)cc3)CC2)cc1`, the max response, negative = inhibition was 4.7%.

On to `O=C(C1=C(O)C(=O)N(c2ncccn2)C1c1cccs1)c1ccco1` (centres undefined), for which the max response, negative = inhibition was -18.5%.

As to `O=[N+]([O-])c1ccc(N2CCSCC2)cc1O`, the max response, negative = inhibition was 2.23%.

Regarding `COc1ccc([C@H]2CC(=O)C=C(c3ccc(C)cc3)C2)cc1`, the max response, negative = inhibition is -18.7%.

As for `COc1ccc(C2CC(c3ccc([N+](=O)[O-])cc3)=NN2C(C)=O)cc1` (centres undefined), the max response, negative = inhibition is -7.83%.

As to `COC(=O)[C@]12CCCCC=C1N(CCC1=CCCCC1)C(=O)[C@H](CC(=O)NCC1CCCCC1)C2`, the max response, negative = inhibition is -2.73%.

For `N#Cc1c(-c2cccs2)nc(SCC(=O)c2ccc(Br)cc2)[nH]c1=O`, the Potency was 26.7 µM (active).

Consider `COc1ccc(N2C(=O)CC(SC(C)C)C2=O)cc1` (centres undefined), for which the max response, negative = inhibition is -4.56%.

As for `OCCC#Cc1ccc(N2C(c3ccsc3)=Cc3ccc(F)cc3C2c2c[nH]c3ccccc23)cc1` (centres undefined), the max response, negative = inhibition is -1.41%.

Take `CC(C)(C)c1ccc(C(CC(=O)O)NS(=O)(=O)Cc2ccccc2)cc1` (centres undefined): the max response, negative = inhibition is -2.95%.

As for `CCOC(=O)N1C(=O)C[C@](Sc2ccc(C)cc2)(C(=O)OC)[C@H]1c1ccccc1`, the max response, negative = inhibition was -3.98%.

In the case of `CCCNC(=O)C[C@@H]1CC[C@@H]2[C@H](COC[C@H](O)CN2C(=O)c2cc(Cl)cc(Cl)c2)O1`, the max response, negative = inhibition was -0.764%.

Regarding `O=[N+]([O-])c1ccc(N=Cc2c(O)ccc3ccccc23)cc1`, the Potency was 29.9 µM (active).

Turning to `COC(=O)Cc1c(-c2[nH]c3ccccc3c2CC(=O)OC)[nH]c2ccccc12`, the max response, negative = inhibition was 0.279%.

On to `COc1cc(/C=C/C(=O)OCC(=O)N2CCOCC2)ccc1OCC#N`, for which the Potency was 26.7 µM (active).
